# Source: the supplement of paper PMC7156485
# ± gives the standard deviation of the averaged measurements.
# Columns and labels:
# Conditions in all cases: concentration: 10 µM; 24 h
# HCC1569 [1] = assay: cell number relative to DMSO (% of DMSO); higher = more cells (less growth inhibition / toxicity)
# In short: (§1)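 HCC1569 and TDF cells were seeded at 800 per well in 384-well plates in RPMI with 10% FBS and treated with compounds at 10 µM for 24 h at 37 °C, in triplicate. After fixation in 3.7% formaldehyde, cells were stained with a rabbit anti-H1.0 antibody, an AlexaFluor 647 secondary and DAPI, and six fields per well were imaged at ×10. H1.0 nuclear intensity or cell number is given as percent of the plate control, using the median of replicates, with HCC1569 values smoothed for positional effects.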
# TDF [2] = assay: as above
# In short: as §1
# TDF [3] = assay: H1.0 immunofluorescence intensity relative to DMSO (% of DMSO); higher = stronger H1.0 induction, active = 120 or more
# In short: as §1
# HCC1569 [4] = assay: H1.0 immunofluorescence intensity relative to DMSO (% of DMSO); higher = stronger H1.0 induction, active = 140 or more
# In short: as §1
# 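Throughout, for H1.0 immunofluorescence intensity relative to DMSO: TDF is a line of transformed human dermal fibroblasts of mesenchymal origin.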
# 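Throughout, for cell number relative to DMSO: TDF denotes transformed human dermal fibroblasts of mesenchymal origin.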
SMILES,cell number (HCC1569 [1]),cell number (TDF [2]),H1.0 immunofluorescence intensity (TDF [3]),H1.0 immunofluorescence intensity (HCC1569 [4])
CCC(C(=O)C(C)C(O)C(C)CCc1ccc(C)c(O)c1C(=O)[O-])C1OC(CC)(C2CCC(O)(CC)C(C)O2)CC1C.[Na+] (stereo unspecified) [Lasalocid A],79.3,88.5,105 (inactive),94.6 (inactive)
O=C(Nc1cc(Cl)cc2c1[nH]c1cnccc12)c1cccnc1 [IKK Inhibitor X],98.7,91.8,101 (inactive),106 (inactive)
CN1C2CCC1CC(OC(=O)c1c[nH]c3ccccc13)C2.Cl (stereo unspecified) [3-Tropanyl-indole-3-carboxylate hydrochloride],103,112,93.4 (inactive),112 (inactive)
CC(C)C(=O)c1c(C(C)C)nn2ccccc12 [Ibudilast],101 ± 4.1,97.7 ± 1.3,93.1 (inactive),94.5 (inactive)
CNC(=C[N+](=O)[O-])NCCSCc1ccc(CN(C)C)o1.Cl [Ranitidine hydrochloride],101,113,91.6 (inactive),85.1 (inactive)
"O=C(O)C=Cc1cc(Br)c(Br)c(Br)c1Br [Casein Kinase II Inhibitor III, TBCA]",98.7,113,92.9 (inactive),105 (inactive)
Br.CN1CCc2cc(O)c(O)cc2C(c2ccccc2)C1 (stereo unspecified),105,98.2,89.8 (inactive),105 (inactive)
NC(Cn1ccc(=O)c(O)c1)C(=O)O [L-Mimosine],101,86.3,105 (inactive),102 (inactive)
COCCc1ccc(OCC(O)CNC(C)C)cc1 (stereo unspecified) [Metoprolol],104,99.5,102 (inactive),104 (inactive)
